For 24 sequences, sensor-assay potency score (higher = more potent) results are on record in the OligoGym collection.
Also: reference of the scale not given here.

The first test addresses TDRD10. Nature of the test: pooled miR-30 sensor sort-seq; sequence = guide strand. The following applies: shRNA.
Take TTTAGGATGTGCAACGCCGAGT: the sensor-assay potency score (higher = more potent) is -0.733.
Still for that read-out and setting: next, TAGAAGGTACAGAATTTCCTCC: 0.0428.
Same read-out and setting: to TTCCTCCTTAGAAATATCCAGT belongs -0.848; to TTTGCTTGTATTCACGAACAGT, -0.914.
On the same count and under the same terms, next, ATGAACATGACCACAGCCCAGG: -1.56; AAGATTGCCAACATACACCTCT: 0.896; AAGTCGTCGCTGTCTAGGCTGC: -0.771.
TCCAACACTCCATTCTTCCCAA gave a sensor-assay potency score (higher = more potent) of -0.74.
The same measure, in the same setting: to TTTTGTGGACATCAAGAGGGTT belongs -0.194; to TTCTCCATTATCCAGAATCTGT, -1.03; to TTCACGAACAGTTTTCGCTTGT, 0.41.
TTTGTGGACATCAAGAGGGTTG displayed a sensor-assay potency score (higher = more potent) of -0.333.

In a further test the target is TDRD7. The test is described as above. Conditions: shRNA.
Take ATAGTCAACATAGCATACCTTT: the sensor-assay potency score (higher = more potent) is -1.08.
On the same count and under the same terms, next, TTCAATGACTGTCTGCACCAGT: 0.309.
Still for that read-out and setting: to TGACTTGTCACATATAGCCTTC belongs -0.332; to TAAATTATCACTCATTTCCTTA, -0.487.
On the same count and under the same terms, to TAGATTGTGGAAGATCTGCTAA belongs -0.00415; to TAGTGTAGGGAAACCTAGCTGT, -0.0859; to TTAGTTACTTTGACATTTGTGT, 0.2.
TTTCCTTTGTCTCTTAACGGTG: the sensor-assay potency score (higher = more potent) is -1.32.
For the sequence TTAACCACAGCACTGCATCTGG, the sensor-assay potency score (higher = more potent) is -0.0871.
TAGAAGGTCACTGAGCTTGTTC registered a sensor-assay potency score (higher = more potent) of -0.0033.
The same measure, in the same setting: next, TTTCTTGTAGAAACCGAGGTGG: 0.248; TATCGTACAGAACAACAAGTGG: -0.96.
